# Structures can show the parent of a compound that is named as a salt.
# Tests used:
# Assay in all cases: Euclidean distance of Cell Painting phenotypic profile (signed KS, 77 features) to DMSO centroid (dimensionless distance); 5 or 10 uM (library dependent); higher = stronger phenotypic change vs DMSO (phenoactivity)
# Conditions in all cases: 48 h
# 786-O = test system: 786-O
# In short: (§1)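 Five cancer lines and a healthy fibroblast line received library compounds at 10 or 5 uM (library-dependent, 0.1% DMSO final) for 48 h. Stained cells were imaged confocally at 20X (9 fields/well). Harmony extracted 77 features, each scored as a signed Kolmogorov-Smirnov statistic against same-plate vehicle wells. Profiles were plate-position corrected, correlation-weighted and replicate-averaged at the top dose. Phenoactivity is the Euclidean distance from each profile to the median vehicle profile.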
# A549 = test system: A549
# In short: as §1
# DU145 = test system: DU145
# In short: as §1
# FB = test system: FB
# In short: as §1
# HEPG2 = test system: HEPG2
# In short: as §1
# OVCAR4 = test system: OVCAR4
# In short: as §1
SMILES,Euclidean distance (786-O),Euclidean distance (A549),Euclidean distance (DU145),Euclidean distance (FB),Euclidean distance (HEPG2),Euclidean distance (OVCAR4)
CCCCC(CC)COC(=O)CC(C(=O)OCC(CC)CCCC)S(=O)(=O)O (centres undefined) [Docusate Sodium],0.771,0.602,0.942,1.2,0.96,1.25
CC[C@@H]([C@H](C)O)n1ncn(-c2ccc(N3CCN(c4ccc(OC[C@@H]5CO[C@@](Cn6cncn6)(c6ccc(F)cc6F)C5)cc4)CC3)cc2)c1=O [Posaconazole],3.81,2.06,2.09,2.3,1.43,1.21
CCN(CC)CCCC(C)Nc1c2ccc(Cl)cc2nc2ccc(OC)cc12 (centres undefined) [Quinacrine 2HCl],3.59,4.6,2.81,5.56,4.32,3.92
CCOc1ccc2c(-c3cccc(F)c3)nn(CC(=O)N(C)c3ccc4nc(C)oc4c3)c(=O)c2c1,1.05,0.995,1.36,0.808,0.431,0.932
COc1cc(O)c2c(c1)C(=O)c1cc(C)cc(O)c1C2=O [Rheochrysidin],1.23,0.528,1.42,0.862,4.92,1.29
Cc1cc2c(cc1S(N)(=O)=O)S(=O)(=O)CCC2 [Meticrane],0.951,0.864,2.26,0.946,1.17,0.99
CNC(=O)c1cccc(-c2ccc3c(N4CCOC[C@@H]4C)nc(N4CCOC[C@@H]4C)nc3n2)c1,4,3.14,2.52,4.98,4.09,4.15
Cc1cn([C@H]2O[C@@H](CO)[C@H](O)[C@H]2F)c(=O)[nH]c1=O [Clevudine],1.08,0.649,1.79,0.837,0.504,1.03
CC[C@H](Nc1ncnc2[nH]cnc12)c1oc2ccccc2c(=O)c1-c1cccc(F)c1 [Tenalisib (RP6530)],0.975,0.66,0.791,1.47,0.466,0.678
C[C@H](N[C@@H](CCc1ccccc1)C(=O)O)C(=O)N1CCC[C@H]1C(=O)O [Enalaprilat Dihydrate],1.22,1.17,0.803,0.927,0.793,1
O=C(Nc1cccc(Nc2ncc(Br)c(NCCc3cnc[nH]3)n2)c1)N1CCCC1,2.94,3.51,3.14,3.05,2.43,3.33
C=CCc1ccc(O)c(-c2ccc(O)c(CC=C)c2)c1 [Honokiol],0.998,0.732,1.22,1.46,1.39,1.18
Cc1ccnc2c1NC(=O)c1cccnc1N2C1CC1 [Nevirapine],1.2,0.789,0.803,0.827,1.93,0.872
O=C(c1ccc(NS(=O)(=O)c2cccc3cccnc23)cc1)N1CCN(CC2CC2)CC1 [Mitapivat],1.26,0.913,1.1,1.04,1.09,1.47
COC(=O)N[C@@H](C)CNc1nccc(-c2cn(C(C)C)nc2-c2cc(Cl)cc(NS(C)(=O)=O)c2F)n1,2.13,1.78,1.47,2.67,3.02,1.86
COC(=O)N[C@H](C(=O)N1CCC[C@H]1c1nc(-c2ccc3c(c2)O[C@@H](c2ccccc2)n2c-3cc3cc(-c4c[nH]c([C@@H]5CCCN5C(=O)[C@@H](NC(=O)OC)C(C)C)n4)ccc32)c[nH]1)C(C)C [Elbasvir],2.17,1.94,1.26,1.97,1.04,1.58
C=CC(=O)Nc1cccc(Oc2nc(Nc3ccc(N4CCN(C)CC4)cc3OC)ncc2Cl)c1,1.32,1.34,1.43,0.99,1.05,1.98
CCN(CC)CC(=O)Nc1c(C)cccc1C [Lidocaine],1.65,0.785,1.51,0.913,0.435,1.11
CCCCCc1ccc(C)cc1O [Amylmetacresol],0.732,0.727,0.517,0.859,0.412,0.661
CC(=O)O[C@]1(C(C)=O)CC[C@H]2[C@@H]3C=C(Cl)C4=CC(=O)CC[C@]4(C)[C@H]3CC[C@@]21C [Chlormadinone acetate],1.27,1.1,1.72,1.26,0.98,0.962
OCCOCCN1CCN(C(c2ccccc2)c2ccc(Cl)cc2)CC1 (centres undefined) [Hydroxyzine 2HCl],1.32,0.879,1.07,0.804,1.04,1.17
N=C(N)NC(=N)N1CCOCC1 [Moroxydine HCl],1.5,0.937,1.25,0.666,0.422,1.22
Clc1ccc2c(N3CCN(CCCN4CCN(c5ccnc6cc(Cl)ccc56)CC4)CC3)ccnc2c1 [Piperaquine phosphate],1.59,1.33,1.11,1.45,0.952,1.25
NC(=O)c1ccc(I)c([N+](=O)[O-])c1 [Iniparib (BSI-201)],1.06,0.758,1.44,1.31,0.803,1.14

# From the supplement of paper PMC10127200
